# Results: publication PMC7862700, “An all-to-all approach to the identification of sequence-specific readers for epigenetic DNA modifications on cytosine”
# What was measured:
# Experiment in all cases: DAPPL (digital affinity profiling via proximity ligation, sequencing); 10 mM Tris-HCl pH 7.5, 50 mM NaCl, 1 mM DTT, 4% glycerol, room temperature, 30 min; GST-TFs on glutathione beads, 16-mer random dsDNA library, 0.1% formaldehyde crosslink after washing; high values mean tight binding
# FEV = target: T1, FEV (Homo sapiens, UniProt Q99581 1-238); settings: protein: recombinant; tags: N-terminal GST; dsDNA, one strand shown
# T1 sequence: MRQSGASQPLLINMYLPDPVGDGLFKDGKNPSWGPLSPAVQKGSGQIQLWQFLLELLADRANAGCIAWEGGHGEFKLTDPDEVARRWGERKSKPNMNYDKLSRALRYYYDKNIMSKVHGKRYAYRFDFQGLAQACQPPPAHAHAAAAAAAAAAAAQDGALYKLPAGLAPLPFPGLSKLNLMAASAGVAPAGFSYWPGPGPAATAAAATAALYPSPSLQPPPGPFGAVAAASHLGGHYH
# Summary of the method: (§1)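 Binding signal is each hexamer's read frequency for a factor divided by its frequency in the tag-only sample. The factors were GST-fused human transcription factors from yeast, captured on glutathione beads, DNA-barcoded and pooled with that sample. Pools were incubated with 200 nmole of a random double-stranded 16-mer DNA library in Tris/NaCl/DTT/glycerol buffer at room temperature for 30 min, then washed, crosslinked with 0.1% formaldehyde, proximity-ligated with BsaI/T4 ligase (1 h, 37 °C), PCR-amplified and sequenced on an Illumina NextSeq500.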
# ETV5 = ETV5 (Homo sapiens, UniProt P41161 1-510); settings: protein: recombinant; tags: N-terminal GST; dsDNA, one strand shown
# Chain of ETV5 (P41161 whole entry): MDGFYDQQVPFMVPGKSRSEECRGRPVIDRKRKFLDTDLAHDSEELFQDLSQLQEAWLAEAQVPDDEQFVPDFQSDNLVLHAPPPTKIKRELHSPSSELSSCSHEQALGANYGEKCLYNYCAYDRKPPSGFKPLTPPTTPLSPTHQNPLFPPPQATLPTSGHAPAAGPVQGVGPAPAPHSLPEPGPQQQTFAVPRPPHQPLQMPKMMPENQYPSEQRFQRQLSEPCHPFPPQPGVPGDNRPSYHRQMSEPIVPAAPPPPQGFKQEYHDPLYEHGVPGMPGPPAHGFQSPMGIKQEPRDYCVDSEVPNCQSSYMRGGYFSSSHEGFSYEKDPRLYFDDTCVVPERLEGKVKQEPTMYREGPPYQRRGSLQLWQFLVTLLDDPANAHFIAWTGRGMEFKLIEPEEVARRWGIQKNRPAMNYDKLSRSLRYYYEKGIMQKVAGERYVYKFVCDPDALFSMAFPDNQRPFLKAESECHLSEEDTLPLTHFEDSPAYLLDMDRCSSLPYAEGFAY
# Summary of the method: as §1
# HSF1 = HSF1 (Homo sapiens, UniProt Q00613 1-529); settings: protein: recombinant; tags: N-terminal GST; chain copies: 3; dsDNA, one strand shown
# Chain of HSF1 (Q00613 whole entry): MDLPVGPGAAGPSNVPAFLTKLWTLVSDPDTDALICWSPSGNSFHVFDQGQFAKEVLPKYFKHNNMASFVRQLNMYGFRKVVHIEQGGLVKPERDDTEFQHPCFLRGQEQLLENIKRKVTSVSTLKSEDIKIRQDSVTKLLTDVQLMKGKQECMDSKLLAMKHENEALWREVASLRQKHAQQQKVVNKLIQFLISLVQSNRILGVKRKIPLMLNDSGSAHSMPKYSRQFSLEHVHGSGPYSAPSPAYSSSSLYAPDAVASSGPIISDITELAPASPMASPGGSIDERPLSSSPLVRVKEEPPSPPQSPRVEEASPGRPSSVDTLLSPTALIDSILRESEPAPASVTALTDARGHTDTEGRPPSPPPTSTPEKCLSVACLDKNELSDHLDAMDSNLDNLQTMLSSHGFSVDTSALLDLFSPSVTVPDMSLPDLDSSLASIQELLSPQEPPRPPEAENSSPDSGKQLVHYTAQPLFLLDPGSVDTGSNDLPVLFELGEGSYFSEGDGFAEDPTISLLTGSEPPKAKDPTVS
# Summary of the method: as §1
# SPIC = target: T2, SPIC (Homo sapiens, UniProt Q8N5J4 1-248); settings: protein: recombinant; tags: N-terminal GST; dsDNA, one strand shown
# T2 sequence: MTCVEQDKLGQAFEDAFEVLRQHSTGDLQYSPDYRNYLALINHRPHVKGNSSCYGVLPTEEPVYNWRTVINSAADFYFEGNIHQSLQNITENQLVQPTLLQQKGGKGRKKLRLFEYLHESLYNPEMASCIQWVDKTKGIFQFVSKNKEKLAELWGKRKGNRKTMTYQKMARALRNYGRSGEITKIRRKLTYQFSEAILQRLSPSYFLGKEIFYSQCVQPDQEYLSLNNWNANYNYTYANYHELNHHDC
# Summary of the method: as §1
# ELF4 = ELF4 (Homo sapiens, UniProt Q99607 1-663); settings: protein: recombinant; tags: N-terminal GST; dsDNA, one strand shown
# Chain of ELF4 (Q99607 whole entry): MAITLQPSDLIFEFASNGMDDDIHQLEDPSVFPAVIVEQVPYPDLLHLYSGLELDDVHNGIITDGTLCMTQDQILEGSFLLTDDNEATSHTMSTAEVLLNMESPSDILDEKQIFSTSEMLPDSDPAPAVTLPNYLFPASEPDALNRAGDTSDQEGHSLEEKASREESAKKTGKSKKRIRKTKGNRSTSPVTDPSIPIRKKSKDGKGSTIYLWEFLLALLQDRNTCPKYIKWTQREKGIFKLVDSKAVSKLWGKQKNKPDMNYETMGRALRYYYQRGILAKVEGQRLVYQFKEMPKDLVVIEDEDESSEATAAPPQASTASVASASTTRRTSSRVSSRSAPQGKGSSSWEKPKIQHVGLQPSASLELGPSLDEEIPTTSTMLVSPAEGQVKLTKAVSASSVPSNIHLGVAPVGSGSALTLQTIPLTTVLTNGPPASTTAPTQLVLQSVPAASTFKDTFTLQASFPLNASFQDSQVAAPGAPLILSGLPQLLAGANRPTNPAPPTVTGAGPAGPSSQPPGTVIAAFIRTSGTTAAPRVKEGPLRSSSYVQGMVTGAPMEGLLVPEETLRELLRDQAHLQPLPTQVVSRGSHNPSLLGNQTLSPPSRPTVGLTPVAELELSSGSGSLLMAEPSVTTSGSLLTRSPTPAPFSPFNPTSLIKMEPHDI
# Summary of the method: as §1
# ELK4 = target: T3, ELK4 (Homo sapiens, UniProt P28324-2 1-405); settings: protein: recombinant; tags: N-terminal GST; dsDNA, one strand shown
# T3 sequence: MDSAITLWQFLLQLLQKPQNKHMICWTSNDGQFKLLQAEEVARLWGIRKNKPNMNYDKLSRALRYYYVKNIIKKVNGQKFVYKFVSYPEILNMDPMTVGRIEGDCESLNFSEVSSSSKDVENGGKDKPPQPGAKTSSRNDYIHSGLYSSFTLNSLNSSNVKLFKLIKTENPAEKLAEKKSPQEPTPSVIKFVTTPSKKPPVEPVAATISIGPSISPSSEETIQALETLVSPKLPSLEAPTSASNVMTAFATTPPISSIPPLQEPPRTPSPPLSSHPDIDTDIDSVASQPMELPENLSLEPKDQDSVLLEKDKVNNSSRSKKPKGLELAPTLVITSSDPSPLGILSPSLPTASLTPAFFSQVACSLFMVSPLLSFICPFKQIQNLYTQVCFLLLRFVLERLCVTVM
# Summary of the method: as §1
# ETV2 = target: T4, ETV2 (Homo sapiens, UniProt O00321 1-342); settings: protein: recombinant; tags: N-terminal GST; dsDNA, one strand shown
# T4 sequence: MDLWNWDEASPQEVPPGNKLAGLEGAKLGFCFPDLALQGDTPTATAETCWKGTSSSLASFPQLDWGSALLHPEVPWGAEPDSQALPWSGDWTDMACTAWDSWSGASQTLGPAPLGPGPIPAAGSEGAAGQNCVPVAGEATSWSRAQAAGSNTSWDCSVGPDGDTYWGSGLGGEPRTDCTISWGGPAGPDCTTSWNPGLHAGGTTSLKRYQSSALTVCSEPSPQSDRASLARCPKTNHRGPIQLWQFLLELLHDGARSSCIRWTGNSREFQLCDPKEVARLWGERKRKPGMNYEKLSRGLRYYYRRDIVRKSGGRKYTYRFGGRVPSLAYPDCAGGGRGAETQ
# Summary of the method: as §1
# ELF3 = target: T5, ELF3 (Homo sapiens, UniProt P78545 1-371); settings: protein: recombinant; tags: N-terminal GST; dsDNA, one strand shown
# T5 sequence: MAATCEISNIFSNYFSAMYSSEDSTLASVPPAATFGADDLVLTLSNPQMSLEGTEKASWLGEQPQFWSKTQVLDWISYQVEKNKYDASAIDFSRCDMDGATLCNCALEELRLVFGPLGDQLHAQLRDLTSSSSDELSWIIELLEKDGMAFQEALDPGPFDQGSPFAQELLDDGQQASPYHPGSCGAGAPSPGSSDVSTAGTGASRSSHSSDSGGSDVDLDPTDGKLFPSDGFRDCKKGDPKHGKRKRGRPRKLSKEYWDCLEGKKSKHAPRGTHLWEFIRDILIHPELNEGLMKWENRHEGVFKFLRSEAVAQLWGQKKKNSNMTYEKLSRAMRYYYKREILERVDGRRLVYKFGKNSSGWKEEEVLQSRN
# Summary of the method: as §1
# CRX = CRX (Homo sapiens, UniProt O43186 1-299); settings: protein: recombinant; tags: N-terminal GST; dsDNA, one strand shown
# Chain of CRX (O43186 whole entry): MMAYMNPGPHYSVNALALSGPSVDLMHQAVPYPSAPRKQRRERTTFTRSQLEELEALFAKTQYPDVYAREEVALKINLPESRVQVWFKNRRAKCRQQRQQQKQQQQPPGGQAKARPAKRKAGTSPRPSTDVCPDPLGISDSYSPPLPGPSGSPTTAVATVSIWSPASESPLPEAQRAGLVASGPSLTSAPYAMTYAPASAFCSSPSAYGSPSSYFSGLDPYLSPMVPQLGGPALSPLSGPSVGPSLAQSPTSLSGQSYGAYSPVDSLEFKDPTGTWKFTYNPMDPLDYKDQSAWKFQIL
# Summary of the method: as §1
# ETV1 = ETV1 (Homo sapiens, UniProt P50549 1-477); settings: protein: recombinant; tags: N-terminal GST; dsDNA, one strand shown
# Chain of ETV1 (P50549 whole entry): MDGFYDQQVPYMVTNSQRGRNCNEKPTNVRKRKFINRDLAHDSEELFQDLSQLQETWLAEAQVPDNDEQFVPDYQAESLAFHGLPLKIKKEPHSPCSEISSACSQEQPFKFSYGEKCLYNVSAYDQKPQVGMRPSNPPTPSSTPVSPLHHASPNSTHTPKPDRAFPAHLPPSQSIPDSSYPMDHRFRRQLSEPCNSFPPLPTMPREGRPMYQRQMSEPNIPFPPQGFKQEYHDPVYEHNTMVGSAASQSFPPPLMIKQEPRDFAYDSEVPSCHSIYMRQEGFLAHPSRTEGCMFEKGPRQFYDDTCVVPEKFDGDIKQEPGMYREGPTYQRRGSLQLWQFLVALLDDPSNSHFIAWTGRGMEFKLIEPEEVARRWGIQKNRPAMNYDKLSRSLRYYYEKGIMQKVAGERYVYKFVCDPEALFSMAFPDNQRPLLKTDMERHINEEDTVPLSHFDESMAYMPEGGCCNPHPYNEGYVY
# Summary of the method: as §1
# ERF = target: T6, ERF (Homo sapiens, UniProt P50548 1-548); settings: protein: recombinant; tags: N-terminal GST; dsDNA, one strand shown
# T6 sequence: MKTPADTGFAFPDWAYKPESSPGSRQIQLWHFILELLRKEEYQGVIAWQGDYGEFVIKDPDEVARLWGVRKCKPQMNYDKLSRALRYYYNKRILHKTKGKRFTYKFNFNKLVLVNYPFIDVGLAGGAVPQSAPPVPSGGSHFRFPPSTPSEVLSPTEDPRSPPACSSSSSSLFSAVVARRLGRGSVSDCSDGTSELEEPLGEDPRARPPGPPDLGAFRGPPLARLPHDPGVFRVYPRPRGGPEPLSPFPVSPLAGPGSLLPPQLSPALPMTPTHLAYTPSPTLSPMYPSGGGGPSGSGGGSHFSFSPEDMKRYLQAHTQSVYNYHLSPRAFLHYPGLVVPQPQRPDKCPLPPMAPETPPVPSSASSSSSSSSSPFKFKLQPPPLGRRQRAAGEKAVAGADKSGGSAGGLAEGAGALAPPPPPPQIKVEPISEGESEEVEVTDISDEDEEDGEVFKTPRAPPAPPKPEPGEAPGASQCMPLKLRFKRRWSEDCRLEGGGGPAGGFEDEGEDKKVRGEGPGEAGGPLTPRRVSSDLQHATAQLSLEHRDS
# Summary of the method: as §1
# ETV3L = target: T7, ETV3L (Homo sapiens, UniProt Q6ZN32 1-361); settings: protein: recombinant; tags: N-terminal GST; dsDNA, one strand shown
# T7 sequence: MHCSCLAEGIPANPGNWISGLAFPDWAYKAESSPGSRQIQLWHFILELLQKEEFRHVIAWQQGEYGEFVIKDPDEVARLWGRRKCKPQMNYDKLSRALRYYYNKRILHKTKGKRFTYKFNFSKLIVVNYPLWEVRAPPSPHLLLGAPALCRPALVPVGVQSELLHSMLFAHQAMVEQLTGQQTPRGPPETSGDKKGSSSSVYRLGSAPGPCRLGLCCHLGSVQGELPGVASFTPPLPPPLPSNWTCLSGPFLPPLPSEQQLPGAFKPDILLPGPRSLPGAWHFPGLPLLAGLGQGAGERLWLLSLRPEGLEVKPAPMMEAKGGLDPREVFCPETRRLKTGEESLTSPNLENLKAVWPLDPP
# Summary of the method: as §1
# ETS2 = target: T8, ETS2 (Homo sapiens, UniProt P15036 1-469); settings: protein: recombinant; tags: N-terminal GST; dsDNA, one strand shown
# T8 sequence: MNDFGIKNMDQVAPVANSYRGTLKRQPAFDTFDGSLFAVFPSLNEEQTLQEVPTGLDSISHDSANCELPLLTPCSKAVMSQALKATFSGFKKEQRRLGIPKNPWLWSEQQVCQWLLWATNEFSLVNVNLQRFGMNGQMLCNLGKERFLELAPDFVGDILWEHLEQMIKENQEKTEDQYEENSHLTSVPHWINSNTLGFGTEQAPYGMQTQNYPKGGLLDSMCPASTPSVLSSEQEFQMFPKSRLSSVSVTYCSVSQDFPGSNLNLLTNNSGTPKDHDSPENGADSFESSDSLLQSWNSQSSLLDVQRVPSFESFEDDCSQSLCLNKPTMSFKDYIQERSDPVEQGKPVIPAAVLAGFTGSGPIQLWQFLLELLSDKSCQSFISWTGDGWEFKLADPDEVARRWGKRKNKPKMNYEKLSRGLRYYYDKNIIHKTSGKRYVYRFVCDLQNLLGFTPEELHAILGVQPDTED
# Summary of the method: as §1
# SPDEF = target: T9, SPDEF (Homo sapiens, UniProt O95238 1-335); settings: protein: recombinant; tags: N-terminal GST; dsDNA, one strand shown
# T9 sequence: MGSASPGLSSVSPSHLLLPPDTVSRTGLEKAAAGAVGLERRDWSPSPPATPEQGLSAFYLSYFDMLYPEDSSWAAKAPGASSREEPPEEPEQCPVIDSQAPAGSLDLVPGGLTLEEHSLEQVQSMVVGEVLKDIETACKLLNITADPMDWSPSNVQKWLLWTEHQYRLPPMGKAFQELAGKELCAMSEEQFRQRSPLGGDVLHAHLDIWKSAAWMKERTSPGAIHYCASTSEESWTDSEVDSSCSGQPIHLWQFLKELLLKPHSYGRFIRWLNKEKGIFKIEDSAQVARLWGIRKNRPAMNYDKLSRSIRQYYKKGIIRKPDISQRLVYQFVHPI
# Summary of the method: as §1
# ETV7 = target: T10, ETV7 (Homo sapiens, UniProt Q9Y603 1-341); settings: protein: recombinant; tags: N-terminal GST; dsDNA, one strand shown
# T10 sequence: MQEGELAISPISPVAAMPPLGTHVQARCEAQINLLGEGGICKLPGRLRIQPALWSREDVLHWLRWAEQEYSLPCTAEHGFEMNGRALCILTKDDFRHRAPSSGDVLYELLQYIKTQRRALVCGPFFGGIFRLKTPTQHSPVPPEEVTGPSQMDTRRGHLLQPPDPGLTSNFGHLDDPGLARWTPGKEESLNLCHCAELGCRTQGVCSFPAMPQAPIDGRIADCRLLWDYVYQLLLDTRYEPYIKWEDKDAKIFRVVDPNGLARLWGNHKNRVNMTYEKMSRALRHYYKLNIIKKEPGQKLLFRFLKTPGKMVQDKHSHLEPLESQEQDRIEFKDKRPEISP
# Summary of the method: as §1
# ELF5 = target: T11, ELF5 (Homo sapiens, UniProt Q9UKW6-2 1-255); settings: protein: recombinant; tags: N-terminal GST; dsDNA, one strand shown
# T11 sequence: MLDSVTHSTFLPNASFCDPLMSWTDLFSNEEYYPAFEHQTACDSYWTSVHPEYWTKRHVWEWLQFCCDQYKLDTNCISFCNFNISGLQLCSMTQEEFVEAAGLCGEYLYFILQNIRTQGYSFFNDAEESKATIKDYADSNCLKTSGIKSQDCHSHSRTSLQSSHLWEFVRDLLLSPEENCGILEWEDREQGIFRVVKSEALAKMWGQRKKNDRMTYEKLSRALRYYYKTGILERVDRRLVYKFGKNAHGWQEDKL
# Summary of the method: as §1
# ETV3 = target: T12, ETV3 (Homo sapiens, UniProt P41162-2 1-143); settings: protein: recombinant; tags: N-terminal GST; dsDNA, one strand shown
# T12 sequence: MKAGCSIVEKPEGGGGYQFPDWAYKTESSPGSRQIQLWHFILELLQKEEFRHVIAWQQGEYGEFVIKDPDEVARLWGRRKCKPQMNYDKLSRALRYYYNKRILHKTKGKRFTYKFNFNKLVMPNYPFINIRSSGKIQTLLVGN
# Summary of the method: as §1
# ETV6 = ETV6 (Homo sapiens, UniProt P41212 1-452); settings: protein: recombinant; tags: N-terminal GST; dsDNA, one strand shown
# Chain of ETV6 (P41212 whole entry): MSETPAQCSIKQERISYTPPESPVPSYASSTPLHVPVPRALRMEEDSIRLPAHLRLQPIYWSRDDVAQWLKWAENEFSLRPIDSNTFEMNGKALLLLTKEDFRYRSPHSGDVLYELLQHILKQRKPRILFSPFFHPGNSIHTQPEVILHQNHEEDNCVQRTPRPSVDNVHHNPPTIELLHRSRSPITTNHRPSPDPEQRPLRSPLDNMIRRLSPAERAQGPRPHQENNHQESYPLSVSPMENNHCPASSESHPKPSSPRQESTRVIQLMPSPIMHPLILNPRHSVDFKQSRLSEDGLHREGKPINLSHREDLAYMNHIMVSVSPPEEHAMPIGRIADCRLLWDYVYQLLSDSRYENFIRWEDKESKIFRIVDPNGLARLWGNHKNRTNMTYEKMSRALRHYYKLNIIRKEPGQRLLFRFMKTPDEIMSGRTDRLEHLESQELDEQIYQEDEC
# Summary of the method: as §1
sequence,measurement,setting,value
TACACT,binding signal,FEV,"1.5 fold enrichment (6-mer frequency, TF over GST control)"
same,binding signal,ETV5,"1.5 fold enrichment (6-mer frequency, TF over GST control)"
same,binding signal,HSF1,"1.31 fold enrichment (6-mer frequency, TF over GST control)"
same,binding signal,SPIC,"1.58 fold enrichment (6-mer frequency, TF over GST control)"
same,binding signal,ELF4,"1.42 fold enrichment (6-mer frequency, TF over GST control)"
same,binding signal,ELK4,"1.53 fold enrichment (6-mer frequency, TF over GST control)"
same,binding signal,ETV2,"1.46 fold enrichment (6-mer frequency, TF over GST control)"
same,binding signal,ELF3,"1.36 fold enrichment (6-mer frequency, TF over GST control)"
same,binding signal,CRX,"1.35 fold enrichment (6-mer frequency, TF over GST control)"
same,binding signal,ETV1,"1.59 fold enrichment (6-mer frequency, TF over GST control)"
same,binding signal,ERF,"1.51 fold enrichment (6-mer frequency, TF over GST control)"
same,binding signal,ETV3L,"1.51 fold enrichment (6-mer frequency, TF over GST control)"
same,binding signal,ETS2,"1.49 fold enrichment (6-mer frequency, TF over GST control)"
same,binding signal,SPDEF,"1.55 fold enrichment (6-mer frequency, TF over GST control)"
same,binding signal,ETV7,"1.49 fold enrichment (6-mer frequency, TF over GST control)"
same,binding signal,ELF5,"1.52 fold enrichment (6-mer frequency, TF over GST control)"
same,binding signal,ETV3,"1.45 fold enrichment (6-mer frequency, TF over GST control)"
same,binding signal,ETV6,"1.6 fold enrichment (6-mer frequency, TF over GST control)"
